The values that follow come from PubChem BioAssay (EPA / NIEHS).

A short description of assay [1]: Tanguay_ZF_120hpf_MO24: Oregon State University Tanguay Lab 24 Hour Post-fertilization zebrafish Assay for Mortality (AID 2284389). The essentials:
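Embryo death at 24 hpf was recorded as present or absent in Tropical 5D zebrafish, dechorionated at 4 hpf and dosed statically from 6 hpf (28C, 0.64% DMSO); 5 uM trimethyltin chloride served as positive control.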

The nature of assay [2]: Tanguay_ZF_120hpf_DP24: Oregon State University Tanguay Lab 24 Hour Post-fertilization zebrafish Assay for Delayed Development (AID 2284390). The essentials:
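Scored at 24 hpf as a binary present/absent call of delayed development by brightfield, with dead embryos not assessed. Embryos (5D wild type, chorion removed with pronase at 4 hpf) dosed statically from 6 hpf at 28 C in 0.64% DMSO.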

A short description of assay [3]: Tanguay_ZF_120hpf_CRAN: Oregon State University Tanguay Lab 120 Hour Post-fertilization zebrafish Assay for Craniofacial Malformation (AID 2284397). In outline:
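Scoring of craniofacial malformation as a binary endpoint was done at 120 hpf by brightfield microscopy and was not done in dead embryos. Exposure was static, starting at 6 hpf, in dechorionated wild-type embryos held singly at 28C with 0.64% DMSO final.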

Assay [4] is described as follows: Tanguay_ZF_120hpf_MORT: Oregon State University Tanguay Lab 120 Hour Post-fertilization zebrafish Assay for Mortality (AID 2284399). In outline:
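Mortality, recorded present/absent via brightfield imaging at 24 and 120 hpf, in 5D zebrafish embryos exposed statically from 6 hpf after pronase chorion removal. Exposure at 28C, 0.64% DMSO vehicle, DMSO baseline.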

Assay [5] is described as follows: Tanguay_ZF_120hpf_EDEM: Oregon State University Tanguay Lab 120 Hour Post-fertilization zebrafish Assay for Edema Malformation (AID 2284400). The essentials:
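Edema recorded as a binary endpoint under brightfield at 120 hpf, excluding embryos that died. Exposure was static, sealed, 28C, from 6 hpf in dechorionated wild-type larvae, final DMSO 0.64%, DMSO as baseline.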

Assay [6] in a line: Tanguay_ZF_120hpf_BRN: Oregon State University Tanguay Lab 120 Hour Post-fertilization zebrafish Assay for Brain Region Malformation (AID 2284402). The essentials: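 Binary brightfield scoring of brain malformation at 120 hpf in 5D wild-type larvae, chorion removed with pronase at 4 hpf. Static exposure began at 6 hpf, 28C, sealed plates, DMSO 0.64% (vol/vol) as vehicle baseline.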

Assay [7] can be described thus: Tanguay_ZF_120hpf_TCHR: Oregon State University Tanguay Lab 120 Hour Post-fertilization zebrafish Assay for Touch Responsive (AID 2284403). In outline: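 Binary touch-response calls are made at 120 hpf in 5D wild-type zebrafish larvae. These larvae were dechorionated with pronase and exposed singly from 6 hpf in sealed, dark plates at 28 °C with 0.64% DMSO final; dead embryos are excluded.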

Another assay concerns SERPINA7 (gene 6906). Nature of the assay: CCTE_GLTED_hTBG: CCTE's human Thyroxine-binding Globulin (TBG) Inhibition Assay, Great Lakes Toxicology and Ecology Division (GLTED) Lab (AID 2284343; active means hit-call score of the fitted dose curve at least 0.9, where 1 is the maximum;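 further: active chemicals lower fluorescence versus DMSO baseline by displacing probe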). In outline: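 Cell-free displacement of the fluorescent probe ANSA from human thyroxine-binding globulin after 2 h exposure. Read-out at ex 380/em 475 nm; DMSO baseline.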
The nature of assay [8]: CCTE_Padilla_ZF_Score.Craniofacial: CCTE's 144 Hour Post-fertilization zebrafish Assay Score for Craniofacial Malformation, Padilla Lab (AID 2284405). In outline:
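Craniofacial defects were scored at 6 dpf by two blinded observers using stereomicroscopy. Exposure of wild-type embryos began at 6–8 hpf in sealed wells of 10% Hanks' solution at 26C, with chemical removed by rinsing at 5 dpf.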

Assay [9] is described as follows: CCTE_Padilla_ZF_Score.Edema: CCTE's 144 Hour Post-fertilization zebrafish Assay Score for Edema Malformation, Padilla Lab (AID 2284406). The essentials:
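Edema scored at 6 dpf by two blinded observers under a stereo microscope, in single outbred wild-type larvae exposed from 6-8 hpf in sealed wells (Hanks', 26C, 14:10 h light) and chemical-free after a 5 dpf rinse.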

A short description of assay [10]: CCTE_Padilla_ZF_Score.Spine: CCTE's 144 Hour Post-fertilization zebrafish Assay Score for Spine Malformation, Padilla Lab (AID 2284407). In outline:
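Spine malformation scored at 6 dpf by two independent blinded observers under stereomicroscope, after static sealed exposure from 6–8 hpf at 26C in Hanks' solution with rinse on 5 dpf. Positive-direction fit against DMSO control.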

Assay [11] in a line: CCTE_Padilla_ZF_Score.Swim_bladder: CCTE's 144 Hour Post-fertilization zebrafish Assay Score for Swim Bladder Malformation, Padilla Lab (AID 2284408). In outline: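 Swim bladder inflation scored at 6 dpf by two blinded observers under a stereo microscope. Exposure ran from 6–8 hpf in sealed wells of 10% Hanks' at 26C, with rinsing at 5 dpf; DMSO served as baseline.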
Assay [12] in a line: CCTE_Padilla_ZF_Score.Position: CCTE's 144 Hour Post-fertilization zebrafish Assay Score for Position, Padilla Lab (AID 2284409). The essentials: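 Wild-type zebrafish embryos (with chorions) exposed singly from 6–8 hpf in sealed wells of Hanks' solution at 26C, rinsed at 5 dpf. At 6 dpf, blinded assessors scored abnormal water-column position by brightfield stereomicroscopy, relative to DMSO.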

The nature of assay [13]: CCTE_Padilla_ZF_Score.Living: CCTE's 144 Hour Post-fertilization zebrafish Assay Score for Viability, Padilla Lab (AID 2284410).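 Further: larval death at 6 dpf judged by absent heartbeat or coagulation.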 The essentials:
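Mortality at 6 dpf, judged as absent heartbeat or coagulation by two blinded observers, after sealed static exposure beginning at 6–8 hpf at 26C. Larvae were rinsed free of chemical at 5 dpf, and activity was fitted relative to DMSO.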

Assay [14] is described as follows: CCTE_Mundy_HCI_iCellGluta_NOG_NeuronCount: CCTE's Neurite Outgrowth Assay in iCellGluta cells for Neuron Count, Mundy Lab (AID 2284340; active means hit-call score of the fitted dose curve at least 0.9, where 1 is the maximum;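 further: cells fixed about 48 h after compound addition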). The essentials:
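Neuron count read by automated high-content imaging of Hoechst 33342 and betaIII-tubulin/Alexa Fluor-488 labelling in human iPSC glutamatergic neurons. Activity fitted relative to DMSO.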

A short description of assay [15]: CCTE_Mundy_HCI_iCellGluta_NOG_NeuriteCount: CCTE's Neurite Outgrowth Assay in iCellGluta cells for Neurite Count, Mundy Lab (AID 2284342; active means hit-call score of the fitted dose curve at least 0.9, where 1 is the maximum;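 further: chemical exposure about 48 hours starting 2 hours after plating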).
Assay [16] in a line: Tanguay_ZF_120hpf_AXIS: Oregon State University Tanguay Lab 120 Hour Post-fertilization zebrafish Assay for Axial Malformation (AID 2284398). The essentials: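 Scoring was binary (present or absent) for body-axis defects, judged by brightfield imaging at 120 hpf in surviving larvae. Exposure was static at 28C from 6 hpf in chorion-free 5D wild-type embryos, with 0.64% DMSO vehicle.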

Assay [17] can be described thus: Tanguay_ZF_120hpf_ANY: Oregon State University Tanguay Lab 120 Hour Post-fertilization zebrafish Assay for Any Mortality and Malformation (AID 2284404). The essentials: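 Dechorionated Tropical 5D wild-type embryos, one per well from 6 hpf, static exposure in sealed, dark plates at 28C until 120 hpf, 0.64% DMSO final. Brightfield scoring of mortality and malformations as binary presence/absence, pooling 13 morphology endpoints.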

A short description of assay [18]: CCTE_Padilla_ZF_Score.General: CCTE's 144 Hour Post-fertilization zebrafish Assay Score for General Malformation, Padilla Lab (AID 2284411). The essentials:
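Malformation, death and hatching were scored at 6 dpf by two blinded observers under a stereo microscope. Embryos were dosed singly from 6-8 hpf in sealed plates of 10% Hanks' at 26C and rinsed on 5 dpf; DMSO baseline.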

SMILES strings stand for the structures. Results filed as inconclusive are left out. The source made the active and inactive calls. How the source made its calls, unless noted: active means hit-call score of the fitted dose curve at least 0.9, where 1 is the maximum; inactive means score below 0.9.

Consider `FC1CC(F)(F)C(F)(F)C1(F)F` (configuration not stated), for which the call in assay [1], in [2], in [3], in assay [4], in [5] and in assay [6] was inactive. In addition, the call in assay [7] was inactive.

As usually defined, the AC50 is the midpoint of the concentration-response curve, whichever way the signal moves. Take `FC(F)(F)C(F)(F)C(F)(F)C(F)(F)C(F)(F)CCI`: the AC50 was 27 µM (active) in the assay with SERPINA7 (gene 6906), 30.4 µM (active) in assay [9] and 30.4 µM (active) in assay [11]. The call in [1], in assay [2], in assay [3], in [4], in [5] and in assay [6] was inactive. Also, the result in assay [7], in assay [8], in [10], in assay [12] and in assay [13] was inactive.

Take `CC(C)(C)C(=O)CC(=O)C(F)(F)C(F)(F)C(F)(F)F`: the call in [14], in assay [15], in [1], in [2], in assay [3] and in [4] was inactive. Further, the result in [5], in [6], in assay [7] and in assay [10] was inactive. In addition, the AC50 in assay [8] is 30.3 µM (active); in [9], 27.5 µM (active); in assay [11], 27 µM (active); in [12] it was 29 µM (active); in assay [13], 32.8 µM (active).

For `OCC(F)(F)C(F)(F)C(F)(F)C(F)F`, the call in assay [14], in assay [15], in assay [1], in assay [2], in [3] and in assay [16] was inactive. Moreover, the call in assay [4], in assay [5], in [6], in assay [7], in [8] and in assay [10] was inactive. Further, the result in assay [11], in assay [12] and in assay [13] was inactive.

For the compound `N=C(N)C(F)(F)C(F)(F)C(F)(F)C(F)(F)C(F)(F)C(F)(F)C(F)(F)F`, the compound was called inactive in [14], in assay [15], in assay [1], in assay [2], in [3] and in assay [4]. The result in [5], in [6], in assay [7], in [8], in assay [10] and in assay [11] was inactive. In addition, in assay [12], the call was inactive. In addition, in [13], the AC50 was 22.2 µM (active).

Regarding `CC(Cc1ccc(O)c(O)c1)C(C)Cc1ccc(O)c(O)c1` (configuration not stated), the AC50 in the assay with SERPINA7 (gene 6906) was 7.96 µM (active).

For the compound `OCC(F)(F)C(F)(F)C(F)(F)F`, the compound was called inactive in assay [14], in assay [15], in assay [1], in [2], in assay [3] and in [4]. Besides, the compound was called inactive in [5], in assay [6], in assay [7], in assay [8], in assay [10] and in assay [11]. The outcome in assay [12] and in assay [13] was inactive.

As to `FC(F)(F)C(F)(F)C(F)(F)C(F)(F)C(F)(F)C(F)(F)C(F)(F)C(F)(F)CCS`, the concentration at half-maximal activity (AC50) in [14] is 5 µM (active). The compound was classed as inactive in [15], in [1], in [2], in [3], in assay [4] and in [5]. Also, the compound was called inactive in [6], in [7], in assay [8], in assay [10], in [11] and in assay [12]. For the same compound, in assay [13], the compound was called inactive.

Consider `O=C(O)C(F)(F)C(F)(F)C(F)(F)F`, for which the call in assay [14], in [15], in assay [1], in assay [2], in assay [3] and in [4] was inactive. The outcome in assay [5], in assay [6], in assay [7], in assay [8], in assay [10] and in [11] was inactive. Also, the compound was called inactive in [12] and in assay [13].

For the compound `O=S(=O)(OCC(F)F)C(F)(F)F`, the call in assay [1], in assay [2], in assay [3], in [16], in assay [4] and in [5] was inactive. For the same compound, the compound was called inactive in assay [6], in [7], in assay [17], in [8], in assay [10] and in [11]. Moreover, the compound was classed as inactive in [12], in [13] and in [18].

Consider `C=CC(=O)OCC(F)(F)C(F)(F)C(F)(F)C(F)(F)COC(=O)C=C`, for which the result in assay [14], in [15], in assay [3], in assay [16], in assay [5] and in [6] was inactive. Further, the call in assay [7], in [8], in assay [10] and in [12] was inactive. In addition, the AC50 with SERPINA7 (gene 6906) was 18.2 µM (active); in assay [1], 28.3 µM (active); in assay [2], 28.1 µM (active); in assay [4], 17.5 µM (active); in [11], 4.37 µM (active); in assay [13] it was 9.44 µM (active).

For the compound `CCN(Cc1cccc(S(=O)(=O)O)c1)c1ccc(C(=C2C=CC(=[N+](CC)Cc3cccc(S(=O)(=O)O)c3)C=C2)c2ccc(O)cc2S(=O)(=O)[O-])cc1`, the AC50 in the assay with SERPINA7 (gene 6906) was 25.4 µM (active).

Regarding `C=C(C)C(=O)OCC(F)(F)C(F)(F)C(F)(F)F`, the outcome in [14], in assay [15], in assay [1], in assay [2], in assay [3] and in [4] was inactive. In addition, the outcome in assay [5], in assay [6], in [7], in [8], in [10] and in [11] was inactive. Moreover, the compound was called inactive in assay [12], in [13] and in assay [18].

With `CCCCC(CC)COP(=O)(O)OCC(CC)CCCC` (configuration not stated), in the assay with SERPINA7 (gene 6906), the AC50 is 2.42 µM (active).

Consider `O=C(Cl)C(F)(F)C(F)(F)C(F)(F)C(F)(F)C(F)(F)C(F)(F)C(F)(F)C(F)(F)F`, for which the AC50 in the assay with SERPINA7 (gene 6906) is 14.9 µM (active). The result in assay [8], in assay [10], in [11], in [12] and in assay [13] was inactive.
